Measured values reported in PubChem BioAssay (NCATS).
Several values for one entry are separate records, joined by “and”; a condition that tells them apart may be missing. Equal values may be shown once. Inconclusive results are not listed. Activity calls are given as the source filed them. Calls come from the whole dose curve.

target: Bile acid receptor (Homo sapiens) (UniProt Q96RI1); experiment: qHTS assay for small molecule agonists of farnesoid X receptor signaling (AID 588527); details: HEK293T FXR-UAS-bla, beta-lactamase ratio, 16 h; activation: hits give high values;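 note: series mostly up to about 77 µM; 0% = vehicle basal and 100% = reference agonist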
In short: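 Quantitative HTS used FXR-UAS-bla HEK293T cells with 16 h compound incubation at 37 C. EC50 values came from concentration-response curves normalized to chenodeoxycholic acid.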

Sequence of Bile acid receptor (Homo sapiens) (Q96RI1 whole entry, looked up): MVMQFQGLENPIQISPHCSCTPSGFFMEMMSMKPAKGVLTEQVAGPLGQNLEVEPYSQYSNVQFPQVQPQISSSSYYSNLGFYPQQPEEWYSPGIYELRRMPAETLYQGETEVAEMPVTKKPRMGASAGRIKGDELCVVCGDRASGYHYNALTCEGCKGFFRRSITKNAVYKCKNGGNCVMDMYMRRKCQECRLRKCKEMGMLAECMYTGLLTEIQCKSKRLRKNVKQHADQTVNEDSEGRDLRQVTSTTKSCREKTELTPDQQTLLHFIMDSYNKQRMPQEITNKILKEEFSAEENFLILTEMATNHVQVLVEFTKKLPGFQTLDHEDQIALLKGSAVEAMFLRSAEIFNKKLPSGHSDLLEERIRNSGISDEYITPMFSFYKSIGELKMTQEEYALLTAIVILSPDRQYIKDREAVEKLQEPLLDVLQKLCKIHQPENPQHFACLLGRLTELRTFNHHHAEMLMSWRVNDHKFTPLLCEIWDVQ

Structure (SMILES)	activation
CCOC(=O)C(C)Oc1ccc(Oc2cnc3cc(Cl)ccc3n2)cc1 (centres undefined)	-3.91% (inactive)
CCCCOC(=O)/C=C\C(=O)OCCCC	-3.9% (inactive)
CC(C)(C)CC(C)(C)c1ccc(OCCO)cc1	2.48% (inactive)
CN(C)Cc1cc(CN(C)C)c(O)c(CN(C)C)c1	-0.172% (inactive)
Nc1nc2ccccc2[nH]1	3.95% (inactive)
Cc1ccc2cccnc2c1	1.5% (inactive)
CC(=O)O[C@@H]1CC(C)=C2[C@H]1[C@H](C)CC[C@H]2/C=C(\C)C(=O)O	0.825% (inactive)
CCOc1cc(OCC)c(C(C)=O)cc1OCC	0.582% (inactive)
CCO	-3.44% (inactive)
O=Cc1ccccc1Cl	0.21% (inactive)
S=C1NC=NC2N=CNC12 (centres undefined)	-5.16% (inactive)
O=c1oc2cc(O)ccc2c2oc3cc(O)ccc3c12	8.73% (inactive)
O=C(O)c1ccc2c(c1)C(=O)OC2=O	-5.89% (inactive)
CCO[Si](CCC#N)(OCC)OCC	0.364% (inactive)
CCCCCCCCCCCCCCCO	-2.39% (inactive)
NC1=NC(S)C2N=CN=C2N1 (centres undefined)	2.34% (inactive)
COc1ccc(OC)c(OC)c1	0.0379% (inactive)
OCc1cccc(Oc2ccccc2)c1	-0.998% (inactive)
O=Cc1ccc(CO)o1	2.1% (inactive)
CCCCCCCCCCCC[N+](C)(C)C	0.368% (inactive)

Structure (SMILES)	activation
O=C(Nc1ccccc1)c1cc(Cl)ccc1O	1.59% (inactive)
Nc1ccc(N)c2c1C(=O)c1c(N)ccc(N)c1C2=O	-0.332% (inactive)
CC(C)c1ccc(C(C)C)cc1	2.92% (inactive)
CCC(C)(C)C	-0.224% (inactive)
CCCCOC(=O)COc1ccc(Cl)cc1Cl	-5.91% (inactive) and -0.513% (inactive)
NC(N)=S	-0.31% (inactive)
CC1(C)[C@@H]([C@@H](Br)C(Br)(Br)Br)[C@H]1C(=O)O[C@H](C#N)c1cccc(Oc2ccccc2)c1	6.35% (inactive)
COC(C)=O	-0.0908% (inactive)
O=C(O)CCSSCCC(=O)O	-1.56% (inactive)
CC(C)OB(OC(C)C)OC(C)C	-0.77% (inactive)
CCOCCOCCOCCO	2.46% (inactive)
C=CCOC(=O)CCCCCCCC	-1.24% (inactive)
Nc1ccc(S(=O)(=O)O)cc1	-1.98% (inactive) and -2.03% (inactive)
Cc1cc2nc(N)sc2cc1C	0.811% (inactive)
O=C=NCCCCCCN=C=O	0.566% (inactive)
CCCCCCCCCCO	-3.92% (inactive)
Cn1c(=O)[nH]c(=O)n(C2CCCCC2)c1=O	2.64% (inactive)
C#CCOC(=O)[C@@H](C)Oc1ccc(Oc2ncc(Cl)cc2F)cc1	-1.83% (inactive)
CC(C)(C)c1cc(C(C)(C)C)c(O)c(C(C)(C)C)c1	8.66% (inactive)
